ABHD5-PLIN5 inh: ABHD5-PLIN5 protein interaction inhibition | inhibition, % at 4 µM | 360,000 compounds, 0.78% hits | Q00G26+Q8WTS1 | Split G. princeps luciferase complementation, luminescence, 4 h;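 active = inhibition above the mean inhibition across every tested compound plus 3 SD, cut at about 22% in these data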;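 also: 0% = DMSO only wells and the 100% control is not disclosed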
PfM18AAP inh: blocks P. falciparum M18 aspartyl aminopeptidase; 290,000 compounds, 1.2% hits; AID 1822; recombinant PfM18AAP, H-Glu-NHMec fluorogenic cleavage; inhibition, % at 7.35 µM;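 active = inhibition above the campaign mean inhibition over all tested compounds plus 3 SD, cut at about 28% in these data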;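 also: 0% = plate median of test compound wells and 100% = 2 mM ZnCl2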
Platelet DG rel: modulates dense granule release in human platelets; 300,000 compounds, 0.22% hits; human platelet-rich plasma, SFLLRN dense granule ATP release, luminescence; inhibition, %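 (compounds screened at 7.5 µM in platelet-rich plasma)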;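 active = mean replicate score, as percent of positive control, at or above 50; inconclusive = mean below 50 but at least one replicate at or above 50; inactive = mean and every replicate below 50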
Rce1 inh: blocks yeast Ras-converting enzyme; Q03530; yeast membranes, quenched prenylated peptide cleavage fluorescence; calls only; 290,000 compounds, 0.27% hits; AID 2563;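 active = fall in fluorescence gain of 50% or more versus controls, with final raw signal at or below 3038400; inconclusive = same 50% fall but final raw signal above 3038400; inactive = fall in fluorescence gain under 50%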;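 also: plate controls were neutral control wells for no effect and wells lacking membranes for full effect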
Granule exo inh: blocks lytic granule exocytosis; 360,000 compounds, 0.66% hits; TALL-104 LAMP-1 surface exposure, flow cytometry; cells stimulated with thapsigargin and PMA; inhibition, % at 10 µM;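 active = inhibition above about 55%, limit read from the data; inconclusive = no clear call, values can overlap the other calls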
ABHD5 PLIN5 conf: confirmation of human ABHD5-PLIN5 interaction inhibitors. AID 651612. biochemical ABHD5-PLIN5 interaction, luminescence. shares compounds with ABHD5-PLIN5 inh. 2,200 compounds, 67% hits. inhibition, % at 4 µM; in the data active = inhibition above about 23%;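 also: 0% = DMSO vehicle wells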
HNF4 split-luc: counter-screen for ABHD5-PLIN5 inhibitors: HNF4 split-luciferase; 2,200 compounds, 77% hits; HNF4 dimerization, luminescence, biochemical; AID 651674; shares compounds with ABHD5-PLIN5 inh; inhibition, % at 4 µM;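 active = mean inhibition across replicate wells exceeding the computed hit threshold, cut at about 13% in these data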;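 also: light from luciferase halves that rejoin when HNF4 fusion proteins dimerize; 0% = DMSO only wells and the 100% control is not given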
Target sequence (P41235 whole entry, looked up, the tested form may be a part): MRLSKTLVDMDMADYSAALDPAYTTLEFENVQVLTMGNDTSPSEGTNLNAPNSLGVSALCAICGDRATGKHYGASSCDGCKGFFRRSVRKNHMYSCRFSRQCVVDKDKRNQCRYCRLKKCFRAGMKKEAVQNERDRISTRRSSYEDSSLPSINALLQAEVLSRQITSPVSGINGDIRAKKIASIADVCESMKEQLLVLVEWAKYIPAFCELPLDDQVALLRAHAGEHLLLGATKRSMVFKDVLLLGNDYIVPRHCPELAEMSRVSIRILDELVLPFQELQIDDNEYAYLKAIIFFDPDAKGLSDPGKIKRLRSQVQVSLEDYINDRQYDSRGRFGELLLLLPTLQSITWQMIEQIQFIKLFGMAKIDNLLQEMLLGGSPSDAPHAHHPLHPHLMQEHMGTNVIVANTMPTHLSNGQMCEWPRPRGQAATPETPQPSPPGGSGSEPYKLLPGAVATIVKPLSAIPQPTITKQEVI
Starred values were filed as active, the others as inactive; i = inactive; ? = inconclusive; nt = not tested or not shown. Hits are enriched below; roughly 2.6% of the tested compounds scored in any of these assays.

SMILES | ABHD5-PLIN5 inh | PfM18AAP inh | Platelet DG rel | Rce1 inh | Granule exo inh | ABHD5 PLIN5 conf | HNF4 split-luc
COc1ccc2c(c1)CC(N1CCN(C)CC1)c1cc(OC)ccc1S2 (stereo not given) | 17 | nt | 13 | i | 44 | nt | nt
O=C1N(Cc2ccccc2)CC2(Br)COCOC12O (stereo not given) | 39* | nt | nt | nt | -2 | 93* | 102*
C=C1C(=O)OC2CC1C(O)CC(C)=CCCC(C)=CC(O)CC2C (stereo not given) | 55* | nt | nt | nt | 12 | 81* | 61*
Cc1ccc(-c2nc3cnccn3c2Nc2c(C)cccc2C)o1 | 38* | -100 | 36 | i | 36 | 30* | 94*
COc1ccc(C(C(=O)NCc2ccccc2)N(Cc2ccco2)C(=O)c2snc(C(N)=O)c2N)cc1 (stereo not given) | 0 | 2 | -13 | i | 40 | nt | nt
CC1(c2nnnn2Cc2ccccc2)CCC(=O)N1CC1CCCCC1 (stereo not given) | -5 | nt | nt | nt | 3 | nt | nt
CCOc1ccc2ccccc2c1/C=N/NC(=O)c1cc(C)[nH]n1 | 1 | -2 | -3 | i | -3 | nt | nt
COc1cc(-c2noc(C)c2C#Cc2ccc(N)cc2)cc(OC)c1OC | -5 | 1 | 7 | i | 0 | nt | nt
CCOC(=O)c1cnc2c(C)cccc2c1NCc1ccco1 | 24* | 13 | -13 | i | -3 | 4 | 8
O=C(C1CCCO1)N1CCN(C(=S)Nc2ccc(Br)cc2)CC1 (stereo not given) | -7 | 9 | -22 | nt | 0 | nt | nt
CC1=NOC(=O)/C1=C\c1ccc(-c2ccccc2Br)o1 | 43* | -4 | 8 | i | 92* | 93* | 95*
O=C(COc1ccccc1)Nc1cccc(-c2nn[nH]n2)c1 | 0 | 4 | -21 | i | 13 | nt | nt
Cn1cnc([N+](=O)[O-])c1S(=O)(=O)c1cccc(Cl)c1 | 61* | -57 | 0 | i | 25 | 64* | 94*
Cc1ccccc1Oc1nc2c(C)cccn2c(=O)c1/C=C(\C#N)C(=O)Nc1c(C)n(C)n(-c2ccccc2)c1=O | 28* | -9 | -1 | i | 8 | 49* | 35*
O=C(CCCn1cc([N+](=O)[O-])cn1)NCc1ccccc1 | 1 | 5 | -8 | i | 2 | nt | nt
COC(=O)CC#N | -5 | nt | nt | nt | 2 | nt | nt
COc1ccc(/C=C\c2nc(O)c([N+](=O)[O-])c(=O)[nH]2)cc1O | 23* | 7 | 2 | i | -3 | 27* | 30*
CCCCN1C(=O)c2ccc(C(=O)Nc3ccc(C)c(S(=O)(=O)N(C)C)c3)cc2C1=O | 5 | 0 | -8 | i | 12 | nt | nt
O=C(/C(=C/c1ccc(Cl)cc1)c1nc2ccccc2[nH]1)c1ccccc1 | 28* | -3 | 0 | i | 54 | 100* | 94*
COc1ccccc1NC(=O)CS(=O)(=O)c1cccc2nsnc12 | -15 | -1 | 4 | i | -1 | nt | nt
O=C1CCCC(=O)C1CS(=O)(=O)c1ccccc1 | 41* | 5 | -1 | i | -1 | 46* | 98*
CC(=O)OCC1OC(n2ccc3ccccc32)C(OC(C)=O)C(OC(C)=O)C1OC(C)=O (stereo not given) | -2 | -8 | 2 | i | 1 | nt | nt
Cc1ccc2nc(-c3ccco3)c(Cc3ccccc3)n2c1 | 38* | nt | nt | nt | 4 | 7 | 10
COc1ccc(OC2C(=O)N(c3ccc(F)cc3)C2c2ccc(OC)c(OC)c2)cc1 (stereo not given) | -3 | 9 | 0 | i | 4 | nt | nt
COc1ccc(C2C(C#N)=C(N)Oc3cc(C)n(Cc4ccco4)c(=O)c32)cc1 (stereo not given) | 32* | -12 | 3 | i | -1 | 66* | 68*
SMILES | ABHD5-PLIN5 inh | PfM18AAP inh | Platelet DG rel | Rce1 inh | Granule exo inh | ABHD5 PLIN5 conf | HNF4 split-luc
CC(=O)C[C@@H](O)CC(=O)[C@H]1OC(=O)[C@@H](C)C/C=C\Cc2ccccc21 | -3 | nt | nt | nt | -1 | nt | nt
O=C1NC(=Nc2ccccc2)S/C1=C\C=C\c1ccco1 | 25* | -6 | -4 | i | -2 | 36* | 55*
CCOc1ccc(S(=O)(=O)N(C(=O)c2ccco2)c2cc3sc(=O)oc3c3ccccc23)cc1 | 35* | 10 | -1 | i | 1 | -62 | 34*
Cn1c(-c2ccccc2)c(C(=O)CCl)c2ccccc21 | 24* | 7 | 2 | i | 14 | 37* | 22*
Cc1nc2ccccc2c(N)c1C(=O)/C=C/c1ccccc1 | 34* | 7 | -13 | i | 32 | 41* | 37*
Cc1ccc2c(c1)/C(=C/c1ccccc1F)C(=O)N2 | 31* | 17 | 3 | i | 23 | 44* | 39*
O=C(c1ccc(Cl)cc1)C1CCN(C(=O)N2CCOCC2)CC1 | 3 | 1 | -4 | i | 1 | nt | nt
Cc1ccc(C2NC(=O)NC(O)(C(F)(F)F)C2C(=O)c2ccccc2)o1 (stereo not given) | 5 | 10 | 3 | i | -2 | nt | nt
CC(C)CC(=O)NC(NC(=O)CC(C)C)c1cccc([N+](=O)[O-])c1 | -2 | 3 | 5 | i | -4 | nt | nt
Cc1ccc(/C=C/C(=O)O)cc1S(=O)(=O)N1CCCc2ccccc21 | -3 | 2 | 11 | i | -1 | nt | nt
CCN=c1scc(-c2ccco2)n1/N=C/c1ccc(O)cc1 | -7 | -4 | 5 | i | 2 | nt | nt
CCOC(=O)c1c(CSc2ccccc2)n(C)c2ccc(O)cc12 | -5 | 3 | 6 | i | 2 | nt | nt
Cc1ccc(C(=O)CC(C(=O)O)n2cnc([N+](=O)[O-])n2)cc1 (stereo not given) | 55* | -16 | -3 | i | 30 | 29* | 58*
COc1ccc(CCn2c(C)cc(C(=O)CN3C(=O)C(=O)N(Cc4ccco4)C3=O)c2C)cc1 | -3 | nt | nt | nt | -2 | nt | nt
CN(C)C(=O)CCc1nc2sc3c(c2c(=O)[nH]1)CCCC3 | 4 | -8 | 5 | i | 2 | nt | nt
O=C(NCc1ccc2c(c1)OCO2)Nc1ccc([N+](=O)[O-])cc1 | -14 | -2 | 3 | i | 0 | nt | nt
CCC(CC)C(=O)Nc1cccc(C(=O)NCc2ccco2)c1 | 25* | -6 | 3 | i | -1 | 25* | 31*
Cc1cccnc1NC(=O)CCc1nnc2ccc(NCc3ccco3)nn12 | 32* | 26 | 0 | i | 0 | 11 | 6
COC(=O)c1ccc(C2/C(=C(\O)c3ccc4c(c3)OCCO4)C(=O)C(=O)N2CCCN2CCOCC2)cc1 (stereo not given) | 4 | 9 | -2 | i | -7 | nt | nt
C=Cc1ccc(CN2CCCN(Cc3ccc(F)cc3)S2(=O)=O)cc1 | -10 | -5 | 1 | i | -6 | nt | nt
CCN(CC)CC(=O)Nc1c2c(nc3ccccc13)N(C)CC2 | -8 | 10 | 3 | i | 14 | nt | nt
CC1=NOC(=O)/C1=C\c1ccc(-c2cccc(Cl)c2)o1 | 51* | 8 | 5 | i | 100* | 99* | 106*
CN(C)c1ccc(-n2cccc2/C=C/[N+](=O)[O-])cc1 | 52* | 25 | -2 | i | -1 | 82* | 71*

Compound activity from PubChem BioAssay.
